Screens: PubChem, National Center for Advancing Translational Sciences (NCATS)
This is a sample that favours compounds with a hit; in the whole collection about 11% have one here.
Tau fibril ThT: qHTS for Inhibitors of Tau Fibril Formation, Thioflavin T Binding; Microtubule-associated protein tau (Homo sapiens), P10636; recombinant tau K18 P301L, heparin-induced fibrillization, ThT fluorescence; Potency, µM (highest dose often 57.4 µM), for inactives: top-dose activity, negative = inhibition, actives largely listed as inhibitors; 270,000 tested, 2.1% active; also: potency is read from the fitted curve at half-maximal effect; nearly all actives have a fitted effect of over 55% in size
Target sequence (P10636 561-689 P618L limits assumed): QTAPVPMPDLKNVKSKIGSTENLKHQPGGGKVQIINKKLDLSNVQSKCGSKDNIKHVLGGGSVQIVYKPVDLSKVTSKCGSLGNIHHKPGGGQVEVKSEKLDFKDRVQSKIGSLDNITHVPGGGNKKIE
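Tau K18 P301L fragment (15 uM unlabeled plus 0.24 uM Alexa 594-labeled) in 100 mM sodium acetate pH 7 with compound, fibrillization induced by 20 uM heparin for 6 hr at 37 C. Thioflavin T (30 uM) added, fluorescence read after 1 hr (ex 450, em 510 nm).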
Tau fluor cs: Counterscreen qHTS for Inhibitors of Tau Fibril Formation, Fluorescence Polarization | tau K18 P301L (four-repeat tau fragment) Alexa594 fluorescence, heparin fibrillization | Potency, µM (series often up to 57.7 µM), for the others: top-dose activity change, negative = decrease | 280,000 tested, 0.93% active; also: potency is read from the fitted curve at half-maximal effect; nearly all actives have a fitted effect of over 55% in size
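Human K18 P301L tau (15 uM unlabeled plus 0.24 uM Alexa 594-labeled, final) in 100 mM sodium acetate pH 7 was mixed with compound and 20 uM heparin and incubated 6 hr at 37 C.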
G9a inh: qHTS Assay for Inhibitors of Histone Lysine Methyltransferase G9a | Histone-lysine N-methyltransferase EHMT2 (Homo sapiens), Q96KQ7 | G9a H3K9 monomethylation, AlphaScreen, 2 h | Potency, µM (titrated, usually from 102 µM), inactives show at the highest dose activity, negative = inhibition, most hits filed as inhibitors | 350,000 tested, 8.8% active; also: potency is read from the fitted curve at half-maximal effect; nearly all actives have a fitted effect of over 75% in size
Target sequence (Q96KQ7 913-1193 limits assumed): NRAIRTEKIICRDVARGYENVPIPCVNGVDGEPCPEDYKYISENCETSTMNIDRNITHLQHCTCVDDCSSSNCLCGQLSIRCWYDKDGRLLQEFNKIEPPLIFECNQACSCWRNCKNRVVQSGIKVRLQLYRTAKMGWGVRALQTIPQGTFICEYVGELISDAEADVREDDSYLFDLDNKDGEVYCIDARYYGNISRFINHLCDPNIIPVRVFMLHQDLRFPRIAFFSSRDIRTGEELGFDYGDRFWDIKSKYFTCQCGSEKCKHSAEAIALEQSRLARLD
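Compounds were preincubated with 20 nM G9a for 15 min, after which biotinylated H3K9 peptide (500 nM) and SAM (20 uM) started a 2 h room-temperature reaction. Monomethylated product was quantified by antibody-based AlphaScreen chemiluminescence.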
Sfp inh: qHTS Assay for Inhibitors of Bacillus subtilis Sfp phosphopantetheinyl transferase (PPTase); 4'-phosphopantetheinyl transferase ffp (Bacillus subtilis), Q9F4F7; Biochemical Sfp PPTase activity, qHTS; Potency, µM, for the others: largest response in the series, negative = inhibition, usual class: inhibitors; 310,000 tested, 3.5% active; AID 1490, 2009;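 also: the enzyme is Sfp with the accession as filed and its product quenches rhodamine fluorescence; potency is read from the fitted curve at half-maximal effect; 0% = enzyme reaction without inhibitor and -100% = no enzyme wells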
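Fluorescence-quenching assay: 15 nM Sfp-PPTase preincubated 15 min at room temperature with compound, then 5 uM rhodamine-CoA and 12.5 uM BHQ-2-labelled YbbR peptide added. Fluorescence (ex 525/em 598 nm) read at start and after 30 min; difference gives rate.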
Tau fibril FP: qHTS for Inhibitors of Tau Fibril Formation, Fluorescence Polarization | Potency, µM (series often up to 57.7 µM), for the others: at the top dose activity, negative = inhibition, hits mostly inhibitors | K18 P301L tau heparin fibrillization, Alexa594 FP, 6 h | Microtubule-associated protein tau (Homo sapiens), P10636 | 280,000 tested, 0.39% active; also: potency is read from the fitted curve at half-maximal effect; nearly all actives have a fitted effect of over 55% in size
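Human tau K18 […] P301L fragment, 15 uM unlabeled plus 0.24 uM Alexa 594-labeled tau (final), with compound and 20 uM heparin in 100 mM sodium acetate pH 7; 6 hr at 37 C, then Alexa 594 FP read.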
Coupling enz: qHTS Assay for Inhibitors of Fructose-1,6-bisphosphate Aldolase from Giardia Lamblia: Coupling assay counterscreen. coupling enzyme system counterscreen, AmpLite Red fluorescence. activity change, negative = inhibition, % at 58.2 µM, hits read low. 290,000 tested, 0.67% active. AID 2472, 2010; in the data active = activity change below about -30%
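Counterscreen of the coupled detection system alone, without aldolase: glyceraldehyde-3-phosphate coupling enzymes plus AmpLite Red readout. Compounds at 57.5 uM final, 10 min RT preincubation, 20 min RT reaction, fluorescence 525/598 nm.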
The depositor's hits bear a star; [ ] = remark or other dose. Unless noted, calls follow the shape of the dose curve; as a rule, active = well fitted curve in the direction sought with a large enough effect; inconclusive = small, poorly fitted or top-dose-only effect, or another doubt; inactive = no such curve, though single readings can be large; an effect the other way counts as inactive or inconclusive. Unless noted, % is scaled to controls: 0 for no effect and ±100 for the full control effect.

How did CCOC(=O)/C(C#N)=C(C)/C=C1\Sc2ccccc2N1CC do in these assays?
Tau fibril ThT: inconclusive; Tau fluor cs: -14%; G9a inh: -4%[59 µM]; Sfp inh: 9%; Tau fibril FP: 4%; Coupling enz: 0

What do the screens show for `CCOC(=O)CC1=NN(c2ccccc2)C(=O)/C1=C\c1ccc(N(C)C)cc1`?
Tau fibril ThT: 25µM*; Tau fluor cs: inconclusive; G9a inh: 4.5µM*; Sfp inh: 7%; Tau fibril FP: 9%; Coupling enz: -5

What do the screens show for `Cc1cc(C)c2sc(N(CCN(C)C)C(=O)c3cc(Cl)sc3Cl)nc2c1`?
Tau fibril ThT: -10%; Tau fluor cs: -4%; G9a inh: 45µM*; Sfp inh: -11%; Tau fibril FP: 0%; Coupling enz: -2

Results for CS(=O)(=O)N1CCCC(C(=O)NCCCN2CCc3ccccc3C2)C1 (centres undefined) ?
Tau fibril ThT: 11%; Tau fluor cs: 12%; G9a inh: 11µM*; Sfp inh: -20%; Tau fibril FP: 1%; Coupling enz: 0

How did Cn1ccnc1C(=O)c1cc(SCC(=O)NCc2ccccc2)nc2ccccc12 do in these assays?
Tau fibril ThT: -7%; Tau fluor cs: -3%; G9a inh: inconclusive; Sfp inh: 40µM*; Tau fibril FP: 2%; Coupling enz: 5

What do the screens show for `O=C(O)CCc1ccc(-c2ccccc2)n1CC(=O)Nc1cccc(C(F)(F)F)c1`?
G9a inh: 45µM*; Sfp inh: 4%; Coupling enz: 7

How did Cc1cc(OCC(=O)OC(C)C(=O)Nc2ccc(N3CCOCC3)cc2)ccc1Cl (centres undefined) do in these assays?
G9a inh: 19%[2.33 µM]

How did Cc1ccc(-c2[nH]nc(N)c2N=Nc2cccc(Cl)c2C)cc1 do in these assays?
Tau fibril ThT: 13µM*; Tau fluor cs: 6.3µM*[quencher]; G9a inh: inconclusive; Sfp inh: 9%; Tau fibril FP: inconclusive; Coupling enz: 0

How did O=c1oc2ccccc2nc1/C=C(\O)c1ccccc1 do in these assays?
Tau fluor cs: -9%; Sfp inh: inconclusive; Tau fibril FP: -7%; Coupling enz: 3

How did COc1cccc(/C=N/N2CCN(c3ccccc3OC)CC2)c1 do in these assays?
Tau fibril ThT: inconclusive; Tau fluor cs: -26%; G9a inh: inconclusive; Sfp inh: 0%; Tau fibril FP: 15%; Coupling enz: -3

Results for S=C=Nc1ccc(N=C=S)cc1 ?
G9a inh: 31%[12.7 µM]; Sfp inh: 20%

How did O=c1[nH]c2cc3c(cc2cc1C(c1nnnn1Cc1ccccc1)N1CCCCCC1)OCCO3 (centres undefined) do in these assays?
Tau fibril ThT: inconclusive; Tau fluor cs: -19%; G9a inh: 14µM*; Sfp inh: -22%; Tau fibril FP: -11%; Coupling enz: -1

Results for Cc1cc(Cl)ccc1C(=O)C1CCCN(C(=O)CN2CCOC2=O)C1 (centres undefined) ?
G9a inh: 9%; Sfp inh: 17%

What do the screens show for `COc1cccc(-c2ccc3ncnc(NCc4ccccc4)c3c2)c1`?
G9a inh: 0%[0.501 µM]; Sfp inh: -11%; Coupling enz: 2

What do the screens show for `O=C(Nn1c(-c2ccncc2)nc2ccccc2c1=O)c1ccc([N+](=O)[O-])cc1Cl`?
Tau fibril ThT: 13%; Tau fluor cs: 17%; G9a inh: 2%; Sfp inh: 18%; Tau fibril FP: 4%; Coupling enz: 5

What do the screens show for `COCCSc1ccccc1C(=O)NCCCn1ccnc1`?
Tau fibril ThT: 3%; Tau fluor cs: 4%; G9a inh: inconclusive; Sfp inh: 45µM*; Tau fibril FP: -2%; Coupling enz: 3

What do the screens show for `COc1ccccc1CNC(=O)c1cnc2sc(N3CCCCC3)nn2c1=O`?
Tau fibril ThT: -5%; Tau fluor cs: -12%; G9a inh: -22%[59 µM]; Tau fibril FP: -11%

What do the screens show for `CC(NC(=O)CCC(=O)NC(C)C1COc2ccccc2O1)C1COc2ccccc2O1` (centres undefined)?
Tau fibril ThT: inconclusive; Tau fluor cs: -26%; G9a inh: 5%[59 µM]; Sfp inh: 10%; Tau fibril FP: 11%; Coupling enz: 3

Results for O=S(=O)(Oc1ccc(Cl)cc1)c1cccc2cccnc12 ?
Tau fibril ThT: 1%; Tau fluor cs: -15%; G9a inh: 28%; Sfp inh: 4%; Tau fibril FP: -12%; Coupling enz: -8

What do the screens show for `Cc1ccc(Nc2nnc(SCc3cc(=O)n4ccsc4n3)s2)c(C)c1`?
Tau fibril ThT: inconclusive; Tau fluor cs: -18%; G9a inh: 35µM*; Sfp inh: -21%; Tau fibril FP: -4%; Coupling enz: -6

What do the screens show for `CC1=C(C(=O)Nc2cccc(C(F)(F)F)c2)C(c2ccccn2)n2ncnc2N1` (centres undefined)?
Tau fibril ThT: 0%; Tau fluor cs: -2%; G9a inh: 20µM*; Tau fibril FP: -3%

Results for Cc1ccc(C(=S)NCS(=O)(=O)c2ccc(C)cc2)cc1 ?
Tau fibril ThT: inconclusive; Tau fluor cs: -7%; G9a inh: 40µM*; Sfp inh: inconclusive; Tau fibril FP: 0%; Coupling enz: 1

Results for COc1ccc(C(=O)N2CCC(C(=O)N3CCN(Cc4ccccc4)CC3)CC2)cc1 ?
G9a inh: 34%; Sfp inh: 1%; Coupling enz: 1

How did OCCC1CN(Cc2c(O)ccc3ccccc23)CCN1CCc1ccccc1 (centres undefined) do in these assays?
Tau fibril ThT: inconclusive; Tau fluor cs: inconclusive; G9a inh: 2µM*; Sfp inh: 2%; Tau fibril FP: -2%; Coupling enz: -38*

What do the screens show for `CCN(C(=O)Cn1cc(C(=O)C(=O)N2CCOCC2)c2ccccc21)c1ccccc1`?
G9a inh: 40%; Sfp inh: 14%; Coupling enz: 2

Results for CCOC(=O)Cc1c(C)nc(SC)[nH]c1=O ?
Tau fibril ThT: -2%; Tau fluor cs: 2%; G9a inh: 0%; Sfp inh: 16%; Tau fibril FP: 2%; Coupling enz: 2

Results for Brc1ccc(CSc2nnc(-c3ccco3)o2)cc1 ?
Tau fibril ThT: 11%; Tau fluor cs: 5%; G9a inh: 83%; Sfp inh: 56µM*; Tau fibril FP: -4%; Coupling enz: -1

What do the screens show for `Cc1cccc2sc(N(CCCN(C)C)C(=O)c3sc4ccccc4c3Cl)nc12`?
Tau fibril ThT: -15%; Tau fluor cs: -21%; G9a inh: 28µM*; Sfp inh: 32µM*; Tau fibril FP: -16%; Coupling enz: 5
